Bcl-xL primary: inhibitors of human Bcl-xL; GST-Bcl-xL / FITC-Bim BH3 peptide fluorescence polarization; Q07817; inhibition, % at 10.9 µM; AID 2129; actives 0.7% (n = 320,000);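 active means inhibition above the mean of all tested compounds plus 3 SD, cutoff set per campaign, cut at about 30% in these data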;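 further: 0% = DMSO wells and 100% = unlabeled Bim-BH3 peptide competitor; inhibitors lower millipolarization by displacing the labeled peptide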
MEX-5 binding: C. elegans MEX-5 TCR-2 RNA binding activity; actives 0.38% (n = 300,000); activity score (negative = inhibition of binding), % at 10 µM; MEX-5/FITC-TCR2 RNA binding, fluorescence polarization; stronger effect = lower value; AID 1832; Q9XUB2;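 active means inhibition past about -25% in most replicates, and total fluorescence under double the plate's negative control median, limit read from the data; inconclusive means replicates evenly split on the limit, or fluorescence at least double controls; inactive means too little inhibition in most replicates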;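 further: 0% = DMSO and -100% = 5 µM competing unlabeled TCR2 RNA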
GLD-1 RNA inh: GLD-1-TGE RNA interaction inhibition (C. elegans); actives 0.44% (n = 320,000); inhibition, % at 5.96 µM; Q17339; purified GLD-1 + fluorescein TGE RNA, fluorescence polarization; AID 2280;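 active means percent inhibition above a per-plate cutoff, the plate mean of test compounds plus 3 SD, cut at about 30% in these data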;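 further: 0% = DMSO wells with GLD-1 and probe and 100% = wells lacking GLD-1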
MCL1 BIM primary: inhibitors of human MCL1 binding to BIM-BH3 peptide. Q07820. GST-MCL1 / FITC-Bim-BH3 fluorescence polarization. inhibition, % at 10.9 µM. actives 0.68% (n = 320,000). AID 2057;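 active means inhibition above the mean inhibition of all tested compounds plus 3 SD, set per campaign, cut at about 40% in these data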;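 further: 0% = DMSO wells and 100% = unlabeled Bim-BH3 peptide control; higher means more loss of mP so more displacement of Bim peptide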
EBV gp42 block: EBV gp42 inhibition; Q1HVG2; Fluorescence polarization binding assay, mP read-out; inhibition, % (tested at 21.74 µM); actives 0.42% (n = 220,000); AID 1085; in the data active means inhibition above about 50%
E coli Lon inh: inhibitors of E. coli Lon protease; purified E. coli Lon protease, fluorescence polarization; inhibition, % at 7.94 µM; actives 0.42% (n = 360,000); P0A9M0; in the data active means inhibition above about 13%, passing the limit was not always enough;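 further: 0% = enzyme with probe and DMSO and 100% = no enzyme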
Target sequence (P0A9M0 whole entry, looked up): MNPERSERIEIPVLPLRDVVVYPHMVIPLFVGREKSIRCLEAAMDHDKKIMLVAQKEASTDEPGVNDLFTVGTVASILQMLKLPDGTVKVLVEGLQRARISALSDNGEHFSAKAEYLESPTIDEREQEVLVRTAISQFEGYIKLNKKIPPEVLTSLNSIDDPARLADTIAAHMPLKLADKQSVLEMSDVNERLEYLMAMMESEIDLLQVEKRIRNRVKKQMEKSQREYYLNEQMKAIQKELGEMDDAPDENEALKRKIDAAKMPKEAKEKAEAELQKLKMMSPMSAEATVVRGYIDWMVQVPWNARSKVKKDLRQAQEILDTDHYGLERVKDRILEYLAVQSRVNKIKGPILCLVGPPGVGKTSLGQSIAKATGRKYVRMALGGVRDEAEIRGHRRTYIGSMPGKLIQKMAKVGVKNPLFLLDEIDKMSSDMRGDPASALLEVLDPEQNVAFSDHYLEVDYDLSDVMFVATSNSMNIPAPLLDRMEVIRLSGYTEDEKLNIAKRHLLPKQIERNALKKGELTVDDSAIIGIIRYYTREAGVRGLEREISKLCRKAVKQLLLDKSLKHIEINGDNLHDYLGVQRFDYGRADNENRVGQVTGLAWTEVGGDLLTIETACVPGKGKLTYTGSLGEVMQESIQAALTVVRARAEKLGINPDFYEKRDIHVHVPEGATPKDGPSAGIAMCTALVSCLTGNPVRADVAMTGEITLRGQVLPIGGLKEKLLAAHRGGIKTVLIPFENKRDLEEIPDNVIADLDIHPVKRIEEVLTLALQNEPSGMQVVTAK
eLon confirm: E. coli Lon inhibition confirmation; shares compounds with E coli Lon inh; purified E. coli Lon, fluorescence polarization; inhibition, % at 7.94 µM; actives 31% (n = 1,400); AID 602230; in the data active means inhibition above about 16%;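 further: 0% = enzyme with probe and DMSO and 100% = no enzyme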
* marks the source's active call; other numbers are inactive results; u = inconclusive; x = no result shown; + = active, no number; ! = not active in a repeat. Most compounds without a hit are left out; they make up all but 1.5% or so of the library.

SMILES	Bcl-xL primary	MEX-5 binding	GLD-1 RNA inh	MCL1 BIM primary	EBV gp42 block	E coli Lon inh	eLon confirm
O=C(Nc1cccc(F)c1)c1ccc(S(=O)(=O)N2CCCCC2)cc1	4	-1	3	0	x	4	x
COC(=O)CCCC1=CC2=C(c3ccccc3)C(=O)C(C)(OC(=O)C3CCCC3)C(=O)C2=CN1C1CC1 (stereo not drawn)	20	-11	14	17	-5	12	x
N#Cc1ccc(S(=O)(=O)NC2CC2)cc1	3	-1	2	2	x	20*	42*
O=C(Nc1ccc(C(=O)N2CCN(c3ccc(Cl)cc3)CC2)cc1)C1=CSCCO1	9	1	2	0	x	25*	2
CC1(C)CC(=O)/C(=C(\O)Cc2ccccc2)C(=NCCCCCC(=O)O)C1	3	1	5	0	1	-5	x
Cc1cc(C)n2nc(C)c(Br)c2n1	-1	-1	6	7	-10	2	x
CC(NC(=O)c1ccccc1Cl)c1nnc(SCC(=O)Nc2ccc(C(=O)O)cc2)n1C (stereo not drawn)	-1	0	4	0	-12	29*	-15
CO/N=C\CC(=O)Nc1ccc(Cl)c(Cl)c1	3	-2	3	7	5	17*	14
O=C1c2cccc3c(O)ccc(c23)C(=O)N1Cc1ccco1	x	u	x	x	172*	+	+
Oc1cccc(/C=N/Nc2ncnc3c2ncn3Cc2ccccc2)c1	4	-7	0	0	-6	0	x
CCCCNC(=O)C1(C)CCN1C(=O)c1ccc(OC)c(F)c1 (stereo not drawn)	x	x	x	x	x	16*	-7
c1ccc2c(c1)CCN(C1=Nc3cccc4cccc1c34)C2	x	x	x	x	41	35*	106*
O=C(NNC(=O)c1ccccc1C(F)(F)F)c1csc(N2CCOCC2)n1	-5	-9	-5	-4	x	-4	x
Cc1nn(C2CCS(=O)(=O)C2)c(Cl)c1/C=C/C(=O)OCC(=O)Nc1ccc2c(c1)OCO2 (stereo not drawn)	-8	-1	0	-17	-18	-7	x
Cc1ccc(NC(=O)CCC(=O)N2CCC(C)CC2)c([N+](=O)[O-])c1	2	2	4	4	x	6	x
COc1ccc(OC)c(S(=O)(=O)N2CCC(NC(=O)c3ccccc3)CC2)c1	5	-1	5	4	x	2	x
CC1CN(Cc2csc(-c3ccc(Cl)cc3)n2)CC(C)O1 (stereo not drawn)	3	-1	9	5	-4	15*	-7
Oc1ccccc1/C=N/c1c(-c2ccco2)nc2ccccn12	24	-1	14	23	14	30*	3
CC1(C)CC(=O)C2=C(C1)Nc1ccccc1NC2c1ccc2c(c1)OCO2 (stereo not drawn)	5	0	10	11	-17	36*	16*
Cc1cc(C)nc(SCc2ccc(C(=O)NN=C3CCCC3)cc2)n1	1	-2	10	2	-11	1	x
O=C(Nc1nc2ccccc2s1)c1cc(-c2ccco2)nc2ccccc12	9	-2	-7	16	-5	-23	x
O=C(Cc1ccc([N+](=O)[O-])cc1)Nc1cccc(C(=O)N2CCCCC2)c1	x	x	5	x	x	16	x
C/C(N)=C(/C#N)C(=O)COC(=O)C1Cc2ccccc2CN1S(C)(=O)=O (stereo not drawn)	0	1	6	3	1	16*!	2
COc1ccc(CCNC(=O)COC(=O)C23CC4CC(CC(Br)(C4)C2)C3)cc1	-2	5	2	-4	-14	6	x
COc1ccc(NS(=O)(=O)c2ccc(NC(=S)NC(=O)c3cccnc3)cc2)nn1	12	1	2	9	-13	3	x
SMILES	Bcl-xL primary	MEX-5 binding	GLD-1 RNA inh	MCL1 BIM primary	EBV gp42 block	E coli Lon inh	eLon confirm
Nc1ccc(-c2nc3ccc(N)cc3[nH]2)cc1	3	-2	8	5	-9	3	x
CN(C)c1cc2c3ccccc3n(C)c2cc1N	x	x	x	x	x	41*	52*
O=C1C(=Cc2cccn2-c2ccccc2)C(=O)c2ccccc21	41*	u	105*	42*	-44	62*	39*
COc1ccc(/C=N/N2CCN(C)CC2)c(OC)c1OC	6	0	9	-4	-15	20*	-8
Cn1c(-c2ccccc2)c(CCO)c2ccccc21	6	-1	3	6	10	32*	-7
CCn1c(SCc2ccc(C(=O)Nc3nccs3)cc2)nnc1-c1ccc(NC(C)=O)cc1	6	0	-10	13	-16	2	x
CCOc1ccc(N2C(=O)CC(NCC3CCCO3)C2=O)cc1 (stereo not drawn)	9	0	-2	-2	-12	16*	5
Cc1cc(C)c2nc(NC(=O)C3CSC4(C)CCC(=O)N34)sc2c1 (stereo not drawn)	-8	x	0	-11	x	1	x
O=C(c1cccs1)N1C[C@@H](O)[C@H](n2cc(-c3ccc(F)cc3)nn2)C[C@@H]1c1ccc(Cl)cc1	x	x	x	x	x	0	x
O=C1CCC/C(=N\NC(=O)c2ccc(COc3cccc4cccnc34)cc2)C1	5	-1	49*	11	-2	37*	3
Cc1cccc(C(=O)NN2S(=O)(=O)c3ccccc3S2(=O)=O)c1	12	2	-4	-2	-9	17*	0
Cc1cccc(Cn2c(Sc3nc(C)cs3)nc3c2c(=O)[nH]c(=O)n3C)c1	7	-1	5	14	-8	1	x
O=C(NC(=S)Nc1ccc([N+](=O)[O-])cc1O)C1CCCCC1	1	-4	-6	6	x	16*	0
CC(C)c1ccc(C2CC(=O)N3CN(C)CSC3=C2C#N)cc1 (stereo not drawn)	3	-1	0	5	-25	-8	x
O=C(COC(=O)C1CC(O)CN1S(=O)(=O)c1ccc(Cl)cc1)c1cccc(Cl)c1 (stereo not drawn)	6	-7	2	4	4	72*	-19
CCOC(=O)C1CCN(CC(=O)Nc2cc(S(=O)(=O)N3CCCCC3)ccc2Cl)CC1	x	x	x	x	x	23*	3
Cc1ccc(S(=O)(=O)c2nc(-c3ccccc3)oc2N2CCCC2)cc1	8	x	-1	29	x	-1	x
OCCC1CN(Cc2ccsc2)CCN1C1CCCC1 (stereo not drawn)	2	2	8	-10	-9	20*	3
CC(=O)C1CCC2C3CCC4CC(=O)CCC4(C)C3C(C)(O)CC12C (stereo not drawn)	x	x	x	x	x	18	x
Cn1cc([N+](=O)[O-])c(C(=O)Nc2ccn(C34CC5CC(CC(C5)C3)C4)n2)n1	-7	0	3	-2	7	31*	-11
O=C(N/N=C/c1cc2c3c(c1O)CCCN3CCC2)c1ccccc1O	x	-2	x	x	24	67*	104*

Assay outcomes as filed in PubChem BioAssay.
